From the supplement of paper PMC8728848
This excerpt belongs to a sample that is enriched for the strongest signals.

How the values were obtained:
Experiment in all cases: glycan array binding signal (z-score within array); higher = stronger binding
Settings in all cases: glycan notation: IUPAC condensed, linker removed
[1] = target: GlcNAc(b1-2)[GlcNAc(b1-4)]Man(a1-3)[GlcNAc(b1-2)Man(a1-6)]Man(b1-4)GlcNAc(b1-4)GlcNAc
Summary of the method: (§1)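 Glycan array binding is given as a within-array Z-score, which can be read as non-binding when negative. The arrays, 3228 of them, came from the Consortium for Functional Glycomics database and were retained only where the protein sequence was available. Z-scores were averaged across arrays of the same protein sequence at different concentrations or buffers and across linkers.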

[2] = target: GlcNAc(b1-3)Gal(b1-4)GlcNAc(b1-3)Gal(b1-4)GlcNAc(b1-3)GalNAc
Summary of the method: as §1

[3] = target: Man(a1-2)Man(a1-2)Man(a1-3)Man
Summary of the method: as §1

[4] = target: Man(a1-2)Man(a1-2)Man(a1-3)[Man(a1-2)Man(a1-3)[Man(a1-2)Man(a1-6)]Man(a1-6)]Man(b1-4)GlcNAc(b1-4)GlcNAc
Summary of the method: as §1

[5] = target: Man(a1-2)Man(a1-2)Man(a1-3)[Man(a1-2)Man(a1-6)[Man(a1-3)]Man(a1-6)]Man(b1-4)GlcNAc(b1-4)GlcNAc
Summary of the method: as §1

[6] = target: Man(a1-2)Man(a1-3)[Man(a1-3)[Man(a1-6)]Man(a1-6)]Man(b1-4)GlcNAc(b1-4)GlcNAc
Summary of the method: as §1

[7] = target: Man(a1-2)Man(a1-3)[Man(a1-6)]Man(a1-6)[Man(a1-2)Man(a1-3)]Man(b1-4)GlcNAc(b1-4)GlcNAc
Summary of the method: as §1

[8] = target: Man(a1-2)Man(a1-6)[Man(a1-3)]Man(a1-6)[Man(a1-2)Man(a1-2)Man(a1-3)]Man(b1-4)GlcNAc(b1-4)GlcNAc
Summary of the method: as §1

[9] = target: Man(a1-3)[Man(a1-6)]Man(a1-6)[Man(a1-2)Man(a1-3)]Man(b1-4)GlcNAc(b1-4)GlcNAc
Summary of the method: as §1

[10] = target: Man(a1-3)[Man(a1-6)]Man(a1-6)[Man(a1-3)]Man(b1-4)GlcNAc(b1-4)GlcNAc
Summary of the method: as §1

[11] = target: Man(a1-3)[Man(a1-6)]Man(b1-4)GlcNAc(b1-4)GlcNAc
Summary of the method: as §1

[12] = target: Neu5Ac(a2-3)Gal(b1-4)GlcNAc(b1-2)Man(a1-3)[GlcNAc(b1-4)][Neu5Ac(a2-3)Gal(b1-4)GlcNAc(b1-2)Man(a1-6)]Man(b1-4)GlcNAc(b1-4)GlcNAc
Summary of the method: as §1

[13] = target: Neu5Ac(a2-3)Gal(b1-4)GlcNAc(b1-3)[Neu5Ac(a2-3)Gal(b1-4)GlcNAc(b1-6)]GalNAc
Summary of the method: as §1

[14] = target: Neu5Ac(a2-3)Gal(b1-4)[Fuc(a1-3)]GlcNAc(b1-6)[Gal(b1-3)]GalNAc
Summary of the method: as §1

[15] = target: Neu5Ac(a2-3)Gal6S(b1-4)GlcNAc
Summary of the method: as §1

[16] = target: Neu5Ac(a2-3)[GalNAc(b1-4)]Gal(b1-4)GlcNAc
Summary of the method: as §1

[17] = target: Neu5Ac(a2-6)Gal(b1-4)GlcNAc
Summary of the method: as §1

[18] = target: Neu5Ac(a2-6)Gal(b1-4)GlcNAc(b1-3)Gal(b1-4)GlcNAc(b1-2)Man(a1-3)[Neu5Ac(a2-6)Gal(b1-4)GlcNAc(b1-3)Gal(b1-4)GlcNAc(b1-2)Man(a1-6)]GalNAc
Summary of the method: as §1

[19] = target: Neu5Ac(a2-6)Gal(b1-4)GlcNAc(b1-6)[Gal(b1-3)GlcNAc(b1-3)]Gal(b1-4)Glc
Summary of the method: as §1

[20] = target: Neu5Ac(a2-8)Neu5Ac(a2-3)[Gal(b1-3)GalNAc(b1-4)]Gal(b1-4)Glc
Summary of the method: as §1

[21] = target: Neu5Ac(a2-8)Neu5Ac(a2-8)Neu5Ac(a2-8)Neu5Ac(a2-3)[GalNAc(b1-4)]Gal(b1-4)Glc
Summary of the method: as §1

[22] = target: Neu5Gc(a2-3)Gal(b1-4)GlcNAc(b1-3)Gal(b1-4)GlcNAc(b1-2)Man(a1-3)[Neu5Gc(a2-3)Gal(b1-4)GlcNAc(b1-3)Gal(b1-4)GlcNAc(b1-2)Man(a1-6)]Man(b1-4)GlcNAc(b1-4)GlcNAc
Summary of the method: as §1

[23] = target: Neu5Gc(a2-3)Gal(b1-4)[Fuc(a1-3)]GlcNAc
Summary of the method: as §1

[24] = target: Neu5Gc(a2-8)Neu5Gc(a2-3)Gal(b1-4)GlcNAc
Summary of the method: as §1

B1: Nictaba (Nicotiana tabacum), Q94EW1 (protein)
chain: MQGQWIAARDLSITWVDNPQYWTWKTVDPNIEVAELRRVAWLDIYGKIETKNLIRKTSYAVYLVFKLTDNPRELERATASLRFVNEVAEGAGIEGTTVFISKKKKLPGELGRFPHLRSDGWLEIKLGEFFNNLGEDGEVEMRLMEINDKTWKSGIIVKGFDIRPN
Question: What does the source list for B1?
Answer: glycan array binding signal (z-score) [1]: -0.101; glycan array binding signal (z-score) [2]: -0.388; glycan array binding signal (z-score) [3]: -0.29; glycan array binding signal (z-score) [4]: 3.93; glycan array binding signal (z-score) [5]: 4; glycan array binding signal (z-score) [6]: 4.38; glycan array binding signal (z-score) [7]: 4.07; glycan array binding signal (z-score) [8]: 4.83; glycan array binding signal (z-score) [9]: 6.51; glycan array binding signal (z-score) [10]: 4.21; glycan array binding signal (z-score) [11]: 3.44; glycan array binding signal (z-score) [12]: -0.37; glycan array binding signal (z-score) [13]: -0.389; glycan array binding signal (z-score) [14]: -0.249; glycan array binding signal (z-score) [15]: -0.272; glycan array binding signal (z-score) [16]: -0.269; glycan array binding signal (z-score) [17]: -0.276; glycan array binding signal (z-score) [18]: 1.27; glycan array binding signal (z-score) [19]: -0.387; glycan array binding signal (z-score) [20]: -0.3; glycan array binding signal (z-score) [21]: -0.244; glycan array binding signal (z-score) [22]: 0.883; glycan array binding signal (z-score) [23]: -0.366; glycan array binding signal (z-score) [24]: -0.388
